High-throughput results as filed in PubChem.
Lassa entry inh = blocks Lassa virus binding to or entry into cells; Lassa virus pseudotype entry inhibition, cell reporter; Potency, µM (top dose mostly 37.9 µM), hits mostly inhibitors; 300,000 compounds, 1.2% hits; calls by dose curve; tested in HEK293 cells; note: nearly all actives have a fitted effect of over 50% in size
Vaccinia mCherry = vaccinia inhibition (mCherry reporter) | Potency, µM (series often up to 36.5 µM), usual class: inhibitors | 310,000 compounds, 0.63% hits | Vaccinia virus mCherry reporter infection, fluorescence; calls by dose curve; tested in A549 cells; note: nearly all actives have a fitted effect of over 35% in size
Marburg entry inh = Marburg virus entry inhibition; Marburg virus pseudotyped entry inhibition, cell reporter; Potency, µM (titrated, usually from 37.8 µM), usual class: inhibitors; 300,000 compounds, 1.8% hits; AID 540276; calls by dose curve; tested in HEK293 cells
HCV inhibitor = HCV inhibition; Huh7.5.1 HCVcc-Cre infection, luciferase reporter, 44 h; Potency, µM (titrated, usually from 41.8 µM), actives largely listed as inhibitors; 340,000 compounds, 3.4% hits; AID 651820; active = well fitted inhibition curve with a large enough effect; inconclusive = small, poorly fitted or top-dose-only effect, or another doubt; inactive = no such curve, though single readings can be large or run the other way
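Compounds are dispensed onto cells plated 4 h earlier at 1,000 per well, with HCVcc-Cre virus (about 0.5 moi) added next. Following 44 h of culture, luminescent signal is measured for 15 sec after 15 min with substrate at room temperature.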
Vaccinia Venus = inhibitors of vaccinia virus (Venus reporter) | Vaccinia virus Venus reporter expression, fluorescence | Potency, µM (series often up to 36.5 µM), usual class: inhibitors | 330,000 compounds, 0.46% hits; calls by dose curve; tested in A549 cells; note: nearly all actives have a fitted effect of over 30% in size
HCMV antiviral = inhibitors of human cytomegalovirus; activity change, negative = inhibition, % at 57.5 µM; HFF cells, HCMV-luciferase reporter, 72 h; stronger effect = lower value; AID 1259415; 410,000 compounds, 4.5% hits; in the data active = activity change below about -60%; inconclusive = no clear call, values can overlap the other calls; inactive = above about -39%
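HFF cells seeded 16 h at 37C, treated with compounds, infected with luciferase-reporter HCMV at MOI 1 PFU/cell; luciferase read at 72 h post infection, normalized to buffer-only and Salinomycin controls.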
A number is an active result; 0 = inactive; ? = inconclusive; - = no result given; [ ] = dose if it differs, or a comment. Sampled rows, rich in hits. Any-hit rate of the full collection: about 7.8%.

SMILES | Lassa entry inh | Vaccinia mCherry | Marburg entry inh | HCV inhibitor | Vaccinia Venus | HCMV antiviral
NCC(c1ccccc1)c1c[nH]c2ccccc12 (stereo not drawn) | 0 | 0 | ? | ? | 0 | 0
c1nc(N2CCOCC2)c2c3c(sc2n1)CCCC3 | 0 | - | 0 | ? | - | -65
COc1cc(/C=C(\C#N)c2nc3ccccc3s2)cc([N+](=O)[O-])c1O | 0 | 0 | ? | 0 | 0 | -62.1
Cc1cc(NC(=O)NC(=O)c2ccccc2NC(=O)CN(C)C)ccc1Oc1ncc(Br)cn1 | ? | 0 | ? | ? | 0 | 0
Cc1ccc2nc(-c3ccncc3)c(NC3CCCC3)n2c1 | - | - | - | ? | - | -65
Cc1ccccc1/C=C\c1nc2ccccc2c(=O)n1Cc1ccccc1 | 0 | 0 | ? | 0 | 0 | 0
CCC(C(=O)NC1CCCCC1)N(Cc1cccs1)C(=O)CCC(=O)Nc1cc(C)on1 (stereo not drawn) | ? | 0 | ? | 11µM | 0 | 0
CCOC(=O)c1c(NC(=O)CSc2nc3ccccc3s2)sc(C(C)=O)c1C | ? | 0 | ? | ? | 0 | 0
CCC1CN(CCC(=O)NC2CCOC(C)(C)C2)Cc2cc(OC)ccc2O1 (stereo not drawn) | - | 0 | - | - | 0 | -
CC(C)[C@@H]1CC[C@@H](C)C[C@H]1OC(=O)C[n+]1cc(-c2ccc(Cl)cc2)n2c1CCCCC2 | ? | 0 | ? | 0 | 0 | -96.7
CCn1c(=O)n(CC)c2cc(N3CCCCC3)c(NC(=O)Nc3cc(Cl)ccc3OC)cc21 | ? | 0 | - | - | 0 | ?
Cc1cc(C(=O)CSc2nc3ccc(Cl)cc3[nH]2)c(C)n1C | 0 | - | 0 | ? | - | 0
N#Cc1c(Nc2ccc(Cl)cc2)s[nH]c1=O | 0 | 0 | 0 | 0 | 0 | -66
COc1cc(=O)n2c(c1C(=O)N(C)Cc1nonc1C)CCN(Cc1cccc3ccccc13)CC2 | - | 0 | - | - | 0 | -
CCOC(=O)c1ccccc1NS(=O)(=O)c1ccc(OCC)cc1 | 2.6µM | - | ? | ? | - | 0
COC(=O)c1ccc(CN2C(=O)[C@]3(O[C@H](C)CC4=CCCC43)c3c(Br)cccc32)cc1 (stereo partly drawn) | - | - | 0 | - | - | -
COc1ccc(NC(=O)COc2ccccc2C(=O)NCC(c2ccccc2)N(C)C)cc1Cl (stereo not drawn) | 11.2µM | 0 | ? | ? | 0 | 0
Cc1nn(-c2ccccn2)c2c1C(=O)C(Br)CC2 (stereo not drawn) | 0 | 0 | ? | 0 | 0 | -
CCOC(=O)C1=CCN(S(=O)(=O)c2ccccc2Cl)C1c1ccccc1 (stereo not drawn) | - | 0 | - | - | 0 | 0
CC(C)(C)c1ccc(-n2ncc3c2CCCC3NC(=O)CCN2CCCO2)cc1 (stereo not drawn) | - | - | - | 13µM | - | ?
CCC(Sc1ncnc2sc3c(c12)CCCC3)C(=O)OCC(C)C (stereo not drawn) | 0 | 0 | 0 | - | 0 | 0
Cc1ccc(Cn2c(C)c(CNCC(C)c3ccccc3)c(C(=O)O)c2C)cc1 (stereo not drawn) | 0 | 0 | 0 | - | 0 | 0
CN(C)c1nc(OCCNC(=O)Nc2ccccc2)nc(N2CCCCC2)n1 | 0 | 0 | 0 | 11µM | 0 | 0
C=C(C)CSc1cc(C)c(C#N)c2nc3ccccc3n12 | ? | 0 | ? | 11µM | 0 | -75
CC(=O)Nc1ccc(S(=O)(=O)N2CCc3c(Cl)cccc3C2)cc1 | - | 0 | - | ? | 0 | -67
SMILES | Lassa entry inh | Vaccinia mCherry | Marburg entry inh | HCV inhibitor | Vaccinia Venus | HCMV antiviral
COc1ccc(C2=C(N3CCN(c4cccc(C)c4C)CC3)c3ccccc3C2=O)cc1 | 0 | 0 | 0 | - | 0 | 0
CC(C)(C)c1ccc(C(=O)Nc2ccc3nc(SCC(=O)N4CCCC4)sc3c2)cc1 | ? | ? | ? | - | ? | -97
Fc1ccc(C2CCNCC2COc2ccc3c(c2)OCO3)cc1 (stereo not drawn) | ? | ? | ? | 14µM | 0 | 0
CCOC(=O)c1sc(NC(=O)Nc2cccc(Cl)c2)cc1C | ? | ? | ? | ? | ? | -95
COc1cc(C(=O)Nc2cccc(S(=O)(=O)N3CCCC3)c2)cc(OC)c1C | - | - | - | ? | - | 0
Cc1cc(C(=O)CSc2nc3ccc(Cl)cc3[nH]2)c(C)n1CC1CCCO1 (stereo not drawn) | ? | ? | 13µM | 8.9µM | 0 | -66
COc1ccc(C(=O)Nc2ccccc2-c2nc3ccccc3s2)c(OC)c1 | 0 | 0 | - | - | 0 | 0
Cc1ccc(S(=O)(=O)c2cn(Cc3cccc(F)c3)c3cc(N4CCCC4)c(F)cc3c2=O)cc1 | 0 | 0 | - | - | 0 | 0
Cc1ccc(Nc2cc(C)nc3ccccc23)c(C)c1 | 0 | 0 | 10µM | 32µM | 0 | ?
CC1CCN(c2nc3c(c(=O)n(C)c(=O)n3C)n2Cc2ccccc2)CC1 | 7.3µM | 20µM | 0 | ? | 0 | 0
O=c1cc(-c2ccc(O)c(O)c2)oc2ccccc12 | - | 0 | - | - | 0 | -
O=Cc1cn(Cc2ccc([N+](=O)[O-])cc2)c2ccccc12 | 10µM | 0 | ? | 0 | 0 | 0
CN(C)CCCN(C(=O)c1ccc(C(=O)c2ccccc2)cc1)c1nc2cc3c(cc2s1)OCO3 | 11µM | ? | 16µM | 14µM | ? | ?
CN1CC(c2ccc(Cl)c(Cl)c2)[C@@]2(COc3ccccc3C2=O)[C@@]12C(=O)Nc1ccccc12 (stereo partly drawn) | ? | - | ? | 11.2µM | - | 0
CCN(CC)CCCNc1sc(S(=O)(=O)c2ccccc2)nc1S(=O)(=O)c1ccc(Cl)cc1 | 0 | 0 | ? | - | 0 | -75
CC(C)C[C@H]1CNC(=S)N1C[C@H]1CCCN1C[C@H](CC(C)C)N1C[C@H](Cc2ccc(O)cc2)N(CC2CCCCCC2)C1=S | - | 0 | - | - | 0 | -101.4
O=C(COc1ccccc1C(=O)OCC(=O)N1CCOCC1)Nc1ccc(Br)cc1 | - | 0 | - | - | 0 | -
COC(=O)c1ccc2nc(NC(=O)C(C)(C)C)sc2c1 | 1.1µM | 0 | ? | ? | 0 | -63
COc1ccccc1C(=O)Nc1cccc(C(=O)OCc2cc(=O)n3c4c(sc3n2)CCCC4)c1 | 0 | 0 | - | - | 0 | ?
Cc1ccc(-c2onc(C)c2C)cc1S(=O)(=O)N1CC(C)Oc2ccccc21 (stereo not drawn) | - | 0[7.34 µM] | - | 13µM | 0[7.34 µM] | ?
CCOc1ccc(CN(C)C(=O)CCl)cc1 | ? | ? | 11µM | ? | 0 | 0
NC(=S)NN=Cc1cc(-c2cccc(N)c2)ccn1 | - | ? | - | - | ? | -100
CCOc1ccc(NC(=S)N=Nc2c(O)[nH]c3ccccc23)cc1 | ? | 0 | ? | 13µM | 0 | 0
CC[Se]CC[C@@H](N)C(=O)O | - | - | 0 | - | - | -
CC1(C)CC(=O)c2c(nc(SCC(=O)Nc3nsc(-c4ccccc4)n3)c(C#N)c2-c2ccccc2)C1 | ? | 0[1.46 µM] | ? | ? | 0 | 0
SMILES | Lassa entry inh | Vaccinia mCherry | Marburg entry inh | HCV inhibitor | Vaccinia Venus | HCMV antiviral
COCCCN1C(=O)C(CC(=O)NCCc2ccccn2)CC(C(=O)N2CCCCCC2)=C1C (stereo not drawn) | - | 0 | - | - | 0 | 0
CC(=O)c1cccc(NC(=O)Nc2nnc(N3CCCC3)s2)c1 | 0 | 0 | ? | - | 0 | 0
CN(C)S(=O)(=O)c1ccc(C(=O)NCCN2C(=O)S/C(=C\c3cccnc3)C2=O)cc1 | 0 | 0 | 0 | 0 | 0 | 0
Cc1cccc(OCC(=O)Nc2cccc(OCc3cc(=O)n4cccc(C)c4n3)c2)c1 | 0 | 0 | - | - | 0 | 0
CCOC(=O)C1=C(CS(=O)(=O)c2ccc(C)c(C)c2)NC(=O)NC1c1ccccc1OCC (stereo not drawn) | 0 | 0 | 0 | - | 0 | 0
COc1ccc(C(=O)N2CCC(c3nc4ccccc4s3)CC2)cc1Cl | ? | ? | 0 | - | 0 | ?
CN(CC(=O)Nc1cccc(F)c1)C(=O)/C=C/c1ccc(S(=O)(=O)N2CCCCCC2)cc1 | 0 | ? | ? | 0 | ? | 0
